This is a sample that favours compounds with a hit; in the whole collection about 22% have one here.
Measles CPE: protection of cells from measles virus | Measles virus-infected cells, CPE protection, absorbance | protection (pct of control), % at 4 µM | actives 1.5% (n = 140,000) | AID 841; in the data active = protection mostly above about 24%, no sharp cut-off; inactive = mostly below about 26%
CYP2C9 inh: inhibitors of human CYP2C9. P11712. CYP2C9 Supersomes, luciferin-H conversion, luminescence. inhibition, % at 5 µM. actives 20% (n = 96,000). AID 777;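 active = blocking of liver enzyme CYP2C9 beyond about 50% at 5 µM, limit read from the data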
Target sequence (P11712 whole entry, looked up): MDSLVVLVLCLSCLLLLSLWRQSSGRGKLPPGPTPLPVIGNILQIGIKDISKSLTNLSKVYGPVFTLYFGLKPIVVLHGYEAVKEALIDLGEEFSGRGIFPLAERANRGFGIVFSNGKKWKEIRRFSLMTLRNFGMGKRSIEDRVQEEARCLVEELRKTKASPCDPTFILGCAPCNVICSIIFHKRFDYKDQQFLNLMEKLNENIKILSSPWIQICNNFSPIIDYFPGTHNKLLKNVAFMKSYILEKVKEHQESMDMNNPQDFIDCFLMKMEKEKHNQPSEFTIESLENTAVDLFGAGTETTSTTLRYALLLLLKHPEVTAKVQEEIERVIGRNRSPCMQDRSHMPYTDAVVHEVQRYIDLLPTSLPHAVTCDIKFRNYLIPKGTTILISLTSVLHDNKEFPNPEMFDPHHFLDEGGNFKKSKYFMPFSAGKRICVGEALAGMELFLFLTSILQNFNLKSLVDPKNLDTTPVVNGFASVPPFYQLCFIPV
CYP2C19 activ: cytochrome P450 2C19 (human) activation | activation factor at 5 µM | 96,000 tested, under 10 active | P33261 | recombinant CYP2C19, luciferin-H EGE luminescence; stronger effect = higher value; 0 = fully inhibited enzyme, 1 = untreated enzyme;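 active = activation factor of at least 2 at 5 µM in the primary screen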;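 also: 0 = wells with 2.5 mM tranylcypromine and 1 = vehicle-only wells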
CYP2C19 inh: inhibitors of human CYP2C19. CYP2C19 Supersomes, luciferin-H EGE luminescence, 30 min. actives 21% (n = 96,000). inhibition, % at 5 µM;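 active = CYP2C19 inhibition above a set limit at 5 µM in the primary screen, cut at about 50% in these data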;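 also: plate controls were negative control wells for no effect and 2.5 mM tranylcypromine positive control for full effect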
CYP2C9 act: increases human cytochrome P450 2C9 activity; actives 1.4% (n = 96,000); activation factor at 5 µM; recombinant CYP2C9, luciferin-H conversion, luminescence; stronger effect = higher value; factor 1 = untreated enzyme, 0 = blocked; P11712;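 active = activation factor of 2 or more for CYP2C9 at a 5 µM dose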;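 also: 0 = sulfaphenazole-blocked wells and 1 = vehicle-only wells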
The depositor's hits bear a star.

O=C(CNC(=O)c1ccc(S(=O)(=O)N2CCCC2)cc1)N/N=C/c1c(Cl)cccc1Cl was read as Measles CPE 12.2.
`C/C(CCN1CCCCc2nc(C)c(C)cc21)=N\O[C@@H](C)CN1CCCCc2nc(C)c(C)cc21` gave Measles CPE 6.1.
For Cc1ccc(NC(=O)COC(=O)C2(c3ccc(Cl)cc3)CCCC2)cc1 the results were Measles CPE 8.0.
`O=c1cc2c(nn1Cc1ccccc1Cl)-c1ccccc1CC2` gave Measles CPE 14.0, CYP2C9 inh 93.7*, CYP2C19 activ 0, CYP2C19 inh 95.4* and CYP2C9 act 0.1.
`COc1cccc(-c2cc(C(=O)NCCCn3ccnc3)no2)c1` gave Measles CPE 8.7, CYP2C9 inh 70.6*, CYP2C19 activ 0.2, CYP2C19 inh 80.2* and CYP2C9 act 0.3.
Screening CCN1C(=O)c2cccc3c(S(=O)(=O)Nc4ccccn4)ccc1c23 returned Measles CPE 5.4, CYP2C9 inh 64.9*, CYP2C19 activ 0.8, CYP2C19 inh 19.9 and CYP2C9 act 0.4.
For COc1ccc(CC2CCOC2=O)cc1 (centres undefined) the results were Measles CPE 1.6, CYP2C9 inh 3.2, CYP2C19 activ 0.2, CYP2C19 inh 76.5* and CYP2C9 act 1.
COc1ccc(OCCSc2nnc(C)n2-c2ccccc2)cc1 was read as Measles CPE 12.2.
For COCC(C)NC(=O)COc1ccc(Cl)cc1Cl (centres undefined) the results were Measles CPE 2.5.
For NC(=O)CC[C@H](NC(=O)c1ccc(F)cc1)C(=O)OCC(=O)Nc1ccc(N2CCOCC2)cc1 the results were Measles CPE 7.0.
CCOC(=O)Cc1csc(NC(=O)CCNS(=O)(=O)c2ccc3c(c2)CCC(=O)N3)n1 was read as Measles CPE 17.0, CYP2C9 inh 55.9*, CYP2C19 activ 0.9, CYP2C19 inh 8.3 and CYP2C9 act 0.4.
COc1ccc(C)cc1NC(=O)COC(=O)C1CC1 was read as Measles CPE 2.0, CYP2C9 inh -31.0, CYP2C19 activ 1.1, CYP2C19 inh -13.6 and CYP2C9 act 1.3.
Cc1[nH]c2ccc(-c3nnc(SCC(=O)c4ccccc4F)o3)cc2c1C was read as Measles CPE 3.1, CYP2C9 inh 77.7*, CYP2C19 activ 0.4, CYP2C19 inh 57.2* and CYP2C9 act 0.2.
Screening COc1cccc(/C=N/NC(=O)CN2CC(c3ccccc3)CC2=O)c1O (centres undefined) returned Measles CPE 10.8.
Cc1onc(-c2ccccc2Cl)c1C(=O)N1C=CC(C(F)(F)F)=NCC1 was read as Measles CPE 11.0, CYP2C9 inh 20.8, CYP2C19 activ 0.6, CYP2C19 inh 37.8 and CYP2C9 act 0.8.
Screening COC(=O)N/N=C/c1cn(Cc2c(Cl)cccc2Cl)c2ccccc12 returned Measles CPE 4.4.
CCN(C(=O)Nc1ccccc1)c1ccccc1 was read as Measles CPE 14.0.
`COc1ccc(OC)c(N(CC(=O)Nc2ccc(NC(C)=O)cc2)S(C)(=O)=O)c1` gave Measles CPE 12.2, CYP2C9 inh 41.0, CYP2C19 activ 1, CYP2C19 inh 0.3 and CYP2C9 act 0.6.
For Cc1cccc(N(CC(=O)NC2CCCCC2)C(=O)CCC(=O)Nc2ccccn2)c1 the results were CYP2C9 inh 37.5, CYP2C19 activ 0.5, CYP2C19 inh 48.5 and CYP2C9 act 0.6.
O=C(CSc1nc2c([nH]c3ccccc32)c(=O)n1-c1ccc(F)cc1)NCc1ccco1 was read as Measles CPE 4.0, CYP2C9 inh 14.8, CYP2C19 activ 1, CYP2C19 inh 3.4 and CYP2C9 act 0.9.
CCCCCOP(=O)(OCCCCC)C1(NS(=O)(=O)c2ccccc2)C=CC(=O)c2ccccc21 (centres undefined) was read as Measles CPE 17.3, CYP2C9 inh 56.1*, CYP2C19 activ 0.9, CYP2C19 inh 7.8 and CYP2C9 act 0.4.
For O=C(COc1ccccc1)NCc1ccccc1 the results were Measles CPE 12.1, CYP2C9 inh 8.6, CYP2C19 activ 0.3, CYP2C19 inh 73.7* and CYP2C9 act 0.9.
Screening CC(=O)c1cc(-c2ccccc2)n(CCC(=O)NC2CCCCC2)c1C returned Measles CPE 3.3.
`CCNC(=O)COc1ccc(-c2ccccc2)cc1` gave Measles CPE 62.1*, CYP2C9 inh 29.3, CYP2C19 activ 0.4, CYP2C19 inh 61.9* and CYP2C9 act 0.7.
Screening CC(=O)OC1CSc2nc3ccccc3n2C1 (centres undefined) returned Measles CPE 2.0.
O=C1c2ccccc2C(=O)N1CCCSc1nc2ccccc2o1 was read as Measles CPE 6.3, CYP2C9 inh 24.8, CYP2C19 activ 0.5, CYP2C19 inh 45.9 and CYP2C9 act 0.8.
CCc1ccc(CCC(=O)Nc2ccc(C)cc2C)o1 was read as Measles CPE 0.7, CYP2C9 inh -30.3, CYP2C19 activ 0.2, CYP2C19 inh 78.8* and CYP2C9 act 1.3.
Screening O=C(COc1ccccc1Cl)NCc1ccco1 returned Measles CPE 6.1, CYP2C9 inh 6.3, CYP2C19 activ 0.8, CYP2C19 inh 25.0 and CYP2C9 act 0.9.
CC1(C)CC(=O)c2c(n(-c3cccc4ccccc34)ccc2=O)C1 was read as Measles CPE 36.6, CYP2C9 inh 11.0, CYP2C19 activ 0.9, CYP2C19 inh 9.1 and CYP2C9 act 0.9.
`CC1CN(S(=O)(=O)c2ccc(Cl)c(C(F)(F)F)c2)CC(C)O1` (centres undefined) gave Measles CPE 9.2, CYP2C9 inh -129.7, CYP2C19 activ 0.8, CYP2C19 inh 22.4 and CYP2C9 act 2.3*.
`Cc1ccc(C)c(C(=O)NCc2ccncc2)c1` gave Measles CPE 44.8, CYP2C9 inh 53.7*, CYP2C19 activ 0.5, CYP2C19 inh 45.6 and CYP2C9 act 0.5.
`O=C(c1ccco1)N1CCN(C(=O)c2cc(-c3ccccn3)nc3ccc(Cl)cc23)CC1` gave Measles CPE 4.5, CYP2C9 inh 88.5*, CYP2C19 activ 0.5, CYP2C19 inh 53.2* and CYP2C9 act 0.1.
For CCN1CCc2c(sc3c2c(NCc2ccco2)nc2nnnn23)C1 the results were Measles CPE 35.4*, CYP2C9 inh 52.7*, CYP2C19 activ 0.6, CYP2C19 inh 41.8 and CYP2C9 act 0.5.
`CS(=O)(=O)N1CCc2cc(S(=O)(=O)Nc3ccc4c(c3)OCCO4)ccc21` gave Measles CPE 9.8, CYP2C9 inh 46.8, CYP2C19 activ 0, CYP2C19 inh 98.6* and CYP2C9 act 0.5.
Screening Cc1ccc(N(CC(=O)N/N=C/c2cccs2)S(C)(=O)=O)cc1Cl returned Measles CPE 1.0, CYP2C9 inh 68.6*, CYP2C19 activ 0.5, CYP2C19 inh 47.0 and CYP2C9 act 0.3.
For Cc1ccc(CN(Cc2cc3cc4c(cc3[nH]c2=O)OCCO4)Cc2nnnn2Cc2ccco2)cc1 the results were Measles CPE 5.8, CYP2C9 inh 95.8*, CYP2C19 activ 0.1, CYP2C19 inh 88.5* and CYP2C9 act 0.
Screening CC1CCCN(S(=O)(=O)c2cc(Cl)ccc2Cl)C1 (centres undefined) returned Measles CPE 2.1, CYP2C9 inh -142.0, CYP2C19 activ 0, CYP2C19 inh 96.2* and CYP2C9 act 2.4*.
